697 NFkB inh = lowers PMA/ionomycin-induced NF-kB signal in 697 B cells. 0.33% of 330,000 active. inhibition, % at 4 µM. 697 B-cell NF-kB luciferase reporter, 16 h; in the data active means inhibition above about 35%
aSyn 5UTR inh = MLPCN primary screen, SNCA 5' untranslated region; alpha-synuclein 5'UTR reporter, inhibitor activity; inhibition, % (tested at 7.5 µM); 0.82% of 300,000 active; AID 1813; in the data active means inhibition above about 60%; inconclusive means no clear call, values can overlap the other calls;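 further: H4 neuroglioblastoma cells stably carrying SNCA 5'UTR luciferase fusion; 0% = DMSO wells and 100% = positive control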
KLF5 inh = suppresses KLF5 promoter-driven expression. DLD-1 KLF5 promoter-luciferase reporter, luminescence. AID 1700. 0.23% of 290,000 active. inhibition, % at 5 µM;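 active means inhibition above a per-plate limit of that plate's mean compound inhibition plus 3 SD, cut at about 60% in these data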;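 further: 0% = DMSO wells and 100% = LY294002 at 200 µM; higher means less KLF5 promoter-driven luciferase light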
TMEM16A act = activates or potentiates the mouse TMEM16A chloride channel. Q8BHY3. HEK293 TMEM16A/YFP-H148Q/I152L, iodide quench fluorescence; active compounds read low. B-score at 10 µM. 0.3% of 340,000 active;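 active means fluorescence-ratio B-score plate-corrected deviation score at least 3 library SD below zero, with starting fluorescence score within 5 deviations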;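 further: channel opened by trigger with iodide after compound preincubation; score built on the fluorescence ratio of max minus min over baseline; more negative score means more quench and so TMEM16A activation or potentiation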
Target sequence (Q8BHY3 whole entry, looked up): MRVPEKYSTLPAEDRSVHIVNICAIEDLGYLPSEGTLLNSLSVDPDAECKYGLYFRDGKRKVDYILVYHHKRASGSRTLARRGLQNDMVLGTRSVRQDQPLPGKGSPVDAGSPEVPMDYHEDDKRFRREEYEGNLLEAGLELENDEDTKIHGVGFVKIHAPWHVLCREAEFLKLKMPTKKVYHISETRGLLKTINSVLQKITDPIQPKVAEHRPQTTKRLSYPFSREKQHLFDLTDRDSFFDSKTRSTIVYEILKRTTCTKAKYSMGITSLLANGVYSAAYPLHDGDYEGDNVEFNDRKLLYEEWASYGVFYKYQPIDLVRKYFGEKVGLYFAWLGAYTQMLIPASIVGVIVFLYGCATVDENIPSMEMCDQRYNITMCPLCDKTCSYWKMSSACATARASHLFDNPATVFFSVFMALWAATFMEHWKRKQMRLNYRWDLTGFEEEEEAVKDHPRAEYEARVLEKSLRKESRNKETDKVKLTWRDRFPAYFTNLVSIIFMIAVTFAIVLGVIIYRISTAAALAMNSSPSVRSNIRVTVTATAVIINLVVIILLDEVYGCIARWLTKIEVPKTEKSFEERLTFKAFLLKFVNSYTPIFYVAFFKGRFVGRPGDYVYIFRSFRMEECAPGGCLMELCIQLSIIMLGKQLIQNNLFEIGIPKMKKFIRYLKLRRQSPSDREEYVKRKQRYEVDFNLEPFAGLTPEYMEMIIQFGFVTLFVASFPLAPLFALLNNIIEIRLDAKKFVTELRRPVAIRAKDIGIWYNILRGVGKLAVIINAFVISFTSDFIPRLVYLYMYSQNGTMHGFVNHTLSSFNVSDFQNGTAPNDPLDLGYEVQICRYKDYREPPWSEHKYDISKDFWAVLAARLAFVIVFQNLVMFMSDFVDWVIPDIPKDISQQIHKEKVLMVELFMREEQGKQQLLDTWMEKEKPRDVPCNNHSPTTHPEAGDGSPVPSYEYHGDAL
Jurkat NFkB inh = inhibitors of the PMA/ionomycin-induced NF-kB reporter in Jurkat cells; PMA/ionomycin-induced NF-kB luciferase reporter, luminescence; inhibition, % at 4 µM; 0.53% of 330,000 active; AID 435003; in the data active means inhibition above about 50%
ANO1 block = mouse TMEM16A channel inhibition, primary screen. Q8BHY3. HEK293 TMEM16A/YFP iodide influx fluorescence, ionomycin. normalized B-score (activity score, 25-100; higher = stronger inhibition) at 10 µM. 1.2% of 310,000 active. AID 588511;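 active means ratio plate-corrected score three or more library SD toward inhibition, starting fluorescence score within five deviations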;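 further: score derived from kinetic fluorescence span divided by baseline fluorescence per well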
KLF5 inh confirm = KLF5 inhibition, confirmation assay; shares compounds with KLF5 inh; DLD-1 KLF5 promoter firefly luciferase reporter, luminescence; inhibition, % at 4 µM; 79% of 610 active;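 active means inhibition above a set limit taken from the earlier primary screen, cut at about 63% in these data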;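 further: 0% = DMSO wells and 100% = LY294002 at 200 µM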
IEC-6 tox trip = rat IEC-6 cytotoxicity, KLF5 inhibitor counter-screen | AID 1905 | shares compounds with KLF5 inh | inhibition, % at 4 µM | IEC-6 rat intestinal cells, viability luminescence | 56% of 610 active; in the data active means inhibition above about 23%;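 further: cells exposed to compounds for 48 hours before viability read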
* marks the source's active call; other numbers are inactive results; i = inactive; ? = inconclusive; . = not tested or not shown. A selection: hits, their analogues and other compounds. The true share with any hit is near 2.5%.

SMILES	697 NFkB inh	aSyn 5UTR inh	KLF5 inh	TMEM16A act	Jurkat NFkB inh	ANO1 block	KLF5 inh confirm	IEC-6 tox trip
COc1ccc(-n2nnnc2SCC(=O)Nc2ccc(OC)cc2OC)cc1	-9	5	-41	i	-3	i	.	.
O=C1/C(=C/c2cccs2)SC(=S)N1CCC(=O)N1CCCCC1CCO (stereo unspecified)	-1	-109	-63	i	-5	i	.	.
COc1ccc(/C=C/C(=O)c2cc(F)ccc2OC(=O)c2ccc(OC)c(OC)c2)cc1OC	14	9	-22	i	17	i	.	.
Cc1csc(NC(=O)c2cc3c(s2)CCCCC3)n1	-70	92*	72*	i	-90	i	52	-1
COc1ccccc1NC(=O)CCCCCN1C(=O)c2cccc([N+](=O)[O-])c2C1=O	9	3	0	i	4	i	.	.
Cc1ccc(C(=O)Nc2ccnc(-c3ccncc3)n2)cc1	4	-28	-6	i	2	i	.	.
Cc1ccc(N(CC(=O)NC2CCCCC2)C(=O)CCCC(=O)Nc2ccccn2)cc1	-1	1	4	i	-1	i	.	.
CCCCCCCSc1nnc(N)s1	-6	-2	-11	i	4	i	.	.
CCOC(=O)c1cc([N+](=O)[O-])cc([N+](=O)[O-])c1Sc1ncnc2nc[nH]c12	.	.	.	i	.	.	.	.
O=Cc1ccc(O)c2ncccc12	-5	63*	82*	i	15	.	60	29*
Cc1ccc2nc(NC(=O)CCCc3nc4ccccc4s3)sc2c1	2	45	88*	i	-59	i	98*	6
Cc1nn(-c2ccccc2)c(C)c1/C=N/NC(=O)c1cc(-c2ccccc2)n[nH]1	23	82*	63*	i	45	i	84*	65*
N/C(=N\OC(=O)c1ccc(Cl)cc1Cl)c1ccccn1	-24	89*	95*	i	28	i	46	3
CN(C)c1ccc(/C=N/Nc2cccc(C(=O)O)c2)cc1	-47	77*	75*	i	22	i	109*	11
COc1cc(C2C(c3ccccc3)C(c3cc(OC)cc(=O)o3)C2c2ccccc2)oc(=O)c1 (stereo unspecified)	.	.	.	i	.	.	.	.
COCCOC(=O)c1[nH]c2c(c1C)C(=O)CC(c1cccs1)C2 (stereo unspecified)	.	64*	71*	i	.	.	73*	59*
O=C(N/N=C/c1cc(Cl)cc(Cl)c1O)c1ccncc1	-65	24	77*	-8.8*	0	i	35	7
COc1cccc(Cn2c(NCc3cccnc3)nc3c2c(=O)n(C)c(=O)n3C)c1	-79	71*	84*	i	13	i	97*	70*
CC(=O)NC(c1ccc(C)cc1)c1cc(Cl)c2cccnc2c1O (stereo unspecified)	-24	?	64*	i	4	i	83*	69*
O=C(/C=C/c1ccc([N+](=O)[O-])cc1)c1cccs1	16	-51	-16	i	-10	i	.	.
CCOc1ncccc1C(=O)N1CCN(c2cccc(C)c2C)CC1	.	-15	73*	i	.	.	85*	60*
CSc1ncc(Cl)c(C(=O)Nc2sc3c(c2C(=O)NCc2ccco2)CCCC3)n1	.	.	-5	.	.	.	.	.
NC(=Nc1ccccc1)N(c1ccccc1)c1ccccc1	.	.	.	i	.	.	.	.
Cc1ccc(-c2nc(-c3ccccn3)no2)cc1Cl	-116	104*	70*	i	13	i	89*	11
CCOC(=O)C1CCN(C(=O)c2ccc3c(c2)OCCO3)CC1	16	.	.	i	-20	.	.	.
COc1ccc(-n2c(SCC(=O)N3CCOCC3)nc3ccccc3c2=O)cc1	8	-3	-24	i	5	i	.	.
